From PubChem BioAssay (NCATS)
Where “and” joins values, the source holds several entries; their conditions need not be identical. Identical values can stand only once. Results filed as inconclusive are left out. Calls of active or inactive are those of the source. Unless noted, calls follow the shape of the dose curve; as a rule, active = well fitted curve in the direction sought with a large enough effect; inconclusive = small, poorly fitted or top-dose-only effect, or another doubt; inactive = no such curve, though single readings can be large; an effect the other way counts as inactive or inconclusive.

How the values were obtained:
[1] = qHTS assay for measurement of the activity of small molecule inhibitors on Zika virus induced Caspase-3 activity in human astrocytoma cells (AID 1224859)
Procedure, shortened: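 Human SNB-19 astrocytoma cells in RPMI 1640 with 10% FBS receive compound one hour ahead of Zika virus at 2 FFU/cell. After 6 h infection, caspase-3/7 activity is detected by Caspase-Glo luminescence.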

[2] = qHTS Screen of the MIPE 4.0 Collection Against Ewings Sarcoma (RDES) (AID 1259252); also: nearly all actives have a fitted effect of over 35% in size; also: potency is read from the fitted curve at half-maximal effect
Procedure, shortened: (§1)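 Viability screen: 48 h incubation at 37C, 95% humidity, 5% CO2 with serially titrated compound, followed by CellTiter-Glo readout.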

[3] = qHTS Screen of the MIPE 4.0 Collection Against Ewings Sarcoma (TC71) (AID 1259253); also: nearly all actives have a fitted effect of over 40% in size; also: potency is read from the fitted curve at half-maximal effect
Procedure, shortened: as §1

[4] = qHTS Screen of the MIPE 4.0 Collection Against Ewings Sarcoma (EW8) (AID 1259255); also: nearly all actives have a fitted effect of over 35% in size; also: potency is read from the fitted curve at half-maximal effect
Procedure, shortened: as §1

[5] = qHTS Screen of the MIPE 4.0 Collection Against Ewings Sarcoma (TC32) (AID 1259256); also: nearly all actives have a fitted effect of over 45% in size; also: potency is read from the fitted curve at half-maximal effect
Procedure, shortened: as §1

[6] = Identifying Small Molecule Inhibitors of Pancreatic Cancer Stem Cells (Panc1, Spheroid) (AID 1259359);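 also: potency is read from the fitted curve at half-maximal effect; compound exposure lasted 48 h before reading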
Procedure, shortened: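 Luminescent ATP readout (CellTiter-Glo) quantifies surviving cells after a 48 h drug incubation. Normalization uses DMSO wells as no inhibition and media-only wells as full inhibition; bortezomib served as positive control.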

[7] = P-glycoprotein substrates identified in KB-8-5-11 adenocarcinoma cell line, qHTS therapeutic library screen (AID 1346987); also: nearly all actives have a fitted effect of over 65% in size; also: potency is read from the fitted curve at half-maximal effect
Procedure, shortened: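 Human cervical adenocarcinoma KB-8-5-11 cells, selected in colchicine to over-express P-gp and assayed without it, were exposed for 72 h to titrated compounds. An ATP-based luminescent viability signal gave AC50.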

[8] = NS1 protein of Zika virus - qHTS assay to identify small molecule inhibitors in human HEK 293 cells (AID 1347053); also: nearly all actives have a fitted effect of over 55% in size; also: potency is read from the fitted curve at half-maximal effect
Procedure, shortened: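 In this cell-based screen, HEK 293 cultures received compound for one hour before Zika MR766 at MOI = 0.5. NS1 was quantified 24 hours later by TR-FRET, normalized to virus-free wells and infected wells.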

[9] = Identifying Small Molecule Inhibitors of Pancreatic Cancer Stem Cells (SN12C, Spheroid) (AID 1259360); settings: Potency: SN12C spheroid viability; also: potency is read from the fitted curve at half-maximal effect
Procedure, shortened: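 Endpoint: ATP-based luminescence, 48 h drug exposure. Bortezomib at 9.2 uM final as full-kill control; DMSO vehicle as negative control; activity normalized between vehicle and cell-free wells.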

[10] = P-glycoprotein substrates identified in KB-3-1 adenocarcinoma cell line, qHTS therapeutic library screen (AID 1346986); also: nearly all actives have a fitted effect of over 60% in size;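 also: potency is read from the fitted curve at half-maximal effect; potency is for cytotoxicity meaning loss of cell viability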
Procedure, shortened: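 Viability by CellTiter-Glo after 72 h compound exposure at 37 degree C, 5% CO2. Cytotoxic call: curve class -1.1 to -2.4, maximum response >50%, AC50 < 10 uM, compared across KB-3-1 and P-gp-overexpressing KB-8-5-11.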

[11] = Identifying Small Molecule Inhibitors of Pancreatic Cancer Stem Cells (Panc1, Adherent) (AID 1259362); settings: Potency: viability; also: potency is read from the fitted curve at half-maximal effect
Procedure, shortened: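 Viability is scored by CellTiter-Glo luminescence 48 h after dosing, expressed as percent activity against vehicle and no-cell references. Spheroid formats rely on cells cultured 14 days in stem cell media beforehand.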

[12] = Identifying Small Molecule Inhibitors of Pancreatic Cancer Stem Cells (SN12C, Adherent) (AID 1259358);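 also: potency is read from the fitted curve at half-maximal effect; cell survival measured after 48 h of compound exposure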
Procedure, shortened: (§2)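 Monolayer and spheroid cultures are compared. Spheroids form over 14 days in stem cell medium on hydrogel-coated low-attachment plates, then are exposed to compound for 48 h before CellTiter-Glo luminescence.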

[13] = Identifying Small Molecule Inhibitors of Pancreatic Cancer Stem Cells (A278, Adherent) (AID 1259361);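 also: viability read after 48 h compound exposure; nearly all actives have a fitted effect of over 35% in size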
Procedure, shortened: as §2

[14] = biological target: Atrial natriuretic peptide receptor 1 (Homo sapiens) (UniProt P16066); assay: Natriuretic polypeptide receptor (hNpr1) antagonism - Pilot screen (AID 1347049; calls by dose curve;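 also: agonist-evoked cGMP luminescence read 20 min after hNppA addition; series mostly up to about 58 µM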)
Sequence of Atrial natriuretic peptide receptor 1 (Homo sapiens) (P16066 whole entry, looked up): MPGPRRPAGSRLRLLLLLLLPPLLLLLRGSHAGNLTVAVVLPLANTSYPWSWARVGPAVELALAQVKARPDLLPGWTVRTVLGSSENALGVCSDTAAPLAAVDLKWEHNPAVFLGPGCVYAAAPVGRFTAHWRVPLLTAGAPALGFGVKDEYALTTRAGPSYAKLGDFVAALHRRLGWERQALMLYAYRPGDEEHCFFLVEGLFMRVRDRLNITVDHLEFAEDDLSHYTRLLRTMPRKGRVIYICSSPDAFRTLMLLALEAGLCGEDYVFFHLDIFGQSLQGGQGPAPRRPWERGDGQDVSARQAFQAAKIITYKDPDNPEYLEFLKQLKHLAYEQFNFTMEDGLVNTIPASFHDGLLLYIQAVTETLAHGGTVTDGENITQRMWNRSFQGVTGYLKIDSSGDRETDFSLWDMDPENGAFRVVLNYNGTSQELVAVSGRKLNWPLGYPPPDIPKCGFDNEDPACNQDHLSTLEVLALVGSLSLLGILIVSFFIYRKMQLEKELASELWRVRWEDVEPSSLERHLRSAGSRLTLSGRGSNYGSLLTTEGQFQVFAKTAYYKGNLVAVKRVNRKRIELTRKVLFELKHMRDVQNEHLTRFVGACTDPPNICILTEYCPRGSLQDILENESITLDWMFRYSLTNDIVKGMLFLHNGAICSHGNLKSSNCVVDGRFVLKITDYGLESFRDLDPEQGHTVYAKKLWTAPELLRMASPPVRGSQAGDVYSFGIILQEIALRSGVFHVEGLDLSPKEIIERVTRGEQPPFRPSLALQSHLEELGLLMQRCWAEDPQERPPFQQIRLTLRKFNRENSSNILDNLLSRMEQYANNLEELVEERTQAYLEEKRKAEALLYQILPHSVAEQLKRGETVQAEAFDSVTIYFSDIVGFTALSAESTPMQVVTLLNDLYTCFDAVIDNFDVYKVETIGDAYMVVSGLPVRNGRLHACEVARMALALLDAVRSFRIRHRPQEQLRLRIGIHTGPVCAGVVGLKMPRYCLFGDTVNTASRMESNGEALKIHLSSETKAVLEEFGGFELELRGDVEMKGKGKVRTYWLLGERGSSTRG
Procedure, shortened: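 cGMP-sensor HEK293/hNpr1 cells, 1500/well, plated overnight at 37C. 2% GloSensor reagent, 2 h RT. Compound (23 nL pin transfer) 30 min RT, baseline luminescence pre-read. 0.1 nM hNppA, 20 min RT, post-read.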

[15] = biological target: Atrial natriuretic peptide receptor 2 (Homo sapiens) (UniProt P20594); assay: Natriuretic polypeptide receptor (hNpr2) antagonism - Pilot subtype selectivity assay (AID 1347050; calls by dose curve)
Sequence of Atrial natriuretic peptide receptor 2 (Homo sapiens) (P20594 whole entry, looked up): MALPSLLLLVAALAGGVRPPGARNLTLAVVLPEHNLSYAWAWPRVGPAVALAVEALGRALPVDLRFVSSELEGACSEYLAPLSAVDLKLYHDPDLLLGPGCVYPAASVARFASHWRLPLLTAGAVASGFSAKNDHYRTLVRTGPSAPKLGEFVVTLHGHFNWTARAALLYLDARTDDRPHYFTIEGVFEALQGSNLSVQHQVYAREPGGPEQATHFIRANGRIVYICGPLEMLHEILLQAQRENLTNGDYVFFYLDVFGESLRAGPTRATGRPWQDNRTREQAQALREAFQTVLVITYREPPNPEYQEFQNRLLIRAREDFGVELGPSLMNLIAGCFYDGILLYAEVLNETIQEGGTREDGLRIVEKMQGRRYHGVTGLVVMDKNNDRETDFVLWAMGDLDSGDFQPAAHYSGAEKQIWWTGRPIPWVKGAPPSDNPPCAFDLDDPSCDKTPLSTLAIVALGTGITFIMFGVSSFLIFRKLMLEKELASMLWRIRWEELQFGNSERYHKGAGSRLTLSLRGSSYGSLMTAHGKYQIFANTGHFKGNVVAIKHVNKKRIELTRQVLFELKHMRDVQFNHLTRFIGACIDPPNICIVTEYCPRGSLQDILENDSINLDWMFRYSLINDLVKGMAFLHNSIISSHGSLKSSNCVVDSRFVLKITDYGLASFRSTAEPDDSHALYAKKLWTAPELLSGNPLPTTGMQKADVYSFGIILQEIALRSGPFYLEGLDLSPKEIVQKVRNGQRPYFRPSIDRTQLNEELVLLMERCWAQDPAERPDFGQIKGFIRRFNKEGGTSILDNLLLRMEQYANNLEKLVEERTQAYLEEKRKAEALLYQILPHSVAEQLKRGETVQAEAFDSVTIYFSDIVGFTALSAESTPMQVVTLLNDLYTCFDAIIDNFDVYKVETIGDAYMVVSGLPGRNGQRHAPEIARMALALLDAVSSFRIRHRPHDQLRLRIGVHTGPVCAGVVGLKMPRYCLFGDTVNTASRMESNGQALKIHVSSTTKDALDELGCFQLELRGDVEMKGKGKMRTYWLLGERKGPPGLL
Procedure, shortened: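 Luminescence from a genetically encoded cGMP luciferase biosensor in hNpr2-expressing HEK293 cells is read before and 20 min after adding 1 nM hNppC. Test compounds, in interplate 1:5 titrations, are added 30-50 min ahead of the agonist.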

CNC(=O)c1cc(Oc2ccc(NC(=O)Nc3cc(C(C)(C)C)nn3-c3ccc4ncccc4c3)c(F)c2)ccn1
inactive: Potency [1] | Potency [8]
active: Potency [2] 20.9 µM | Potency [3] 16.6 µM | Potency [4] 18.7 µM | Potency [5] 20.9 µM | Potency [6] 13.2 µM | Potency [7] 18.7 µM

C=C1C(=CC=C2CCCC3(C)[C@@H]([C@H](C)C=CC=CC(O)(CC)CC)CC[C@@H]23)C[C@@H](O)C[C@@H]1O (stereo partly specified)
active: Potency [2] 18.7 µM | Potency [3] 18.7 µM | Potency [4] 23.5 µM | Potency [5] 20.9 µM | Potency [9] 18.7 µM
inactive: Potency [1] | Potency [10] | Potency [7] | Potency [8]

CCC(=C(c1ccccc1)c1ccc(OCCN(C)C)cc1)c1ccccc1
inactive: Potency [1]
active: Potency [2] 26.4 µM | Potency [3] 16.6 µM | Potency [4] 20.9 µM | Potency [5] 16.6 µM | Potency [9] 18.7 µM

CC(C)(C)c1cc(C(C)(C)C)c(NC(=O)c2c[nH]c3ccccc3c2=O)cc1O
active: Potency [11] 23.5 µM
inactive: Potency [1] | Potency [2] | Potency [3] | Potency [4] | Potency [5] | Potency [7] | Potency [8]

O=C(O)c1ccc2cc(-c3ccc(O)c(C45CC6CC(CC(C6)C4)C5)c3)ccc2c1
inactive: Potency [1]
active: Potency [2] 1.32 µM | Potency [3] 0.59 µM | Potency [4] 1.66 µM | Potency [5] 0.372 µM | Potency [12] 2.64 µM | Potency [8] 0.59 µM

Cc1cc(Nc2cc(N3CCN(C)CC3)nc(C=Cc3ccccc3)n2)n[nH]1
inactive: Potency [1] | Potency [9]
active: Potency [2] 5.4 µM | Potency [3] 2.41 µM | Potency [4] 1.71 µM | Potency [5] 2.41 µM | IC50 (viability decrease) [13] 2.35 µM | Potency [7] 6.05 µM | Potency [8] 21.5 µM

O=C(Nc1cc(C(F)(F)F)cc(C(F)(F)F)c1)c1cc(Cl)ccc1O
inactive: Potency [1]
active: Potency [2] 1.18 µM | Potency [3] 1.05 µM | Potency [4] 2.35 µM | Potency [5] 1.18 µM | Potency [6] 0.372 µM | Potency [9] 0.833 µM | Potency [7] 187 nM and 820 nM | Potency [8] 2.64 µM

Clc1ccc2ncc(-c3cccc(NC4CNC4)n3)n2c1
inactive: Potency [1] | Potency [9] | Potency [10] | Potency [7] | Potency [8]
active: Potency [2] 18.7 µM | Potency [3] 20.9 µM | Potency [4] 3.32 µM | Potency [5] 18.7 µM

CC1(O)CC(c2nc(-c3ccc4ccc(-c5ccccc5)nc4c3)c3c(N)nccn23)C1 (stereo unspecified)
inactive: Potency [1]
active: Potency [2] 20.9 µM | Potency [3] 5.9 µM | Potency [4] 13.2 µM | Potency [5] 0.0743 µM | Potency [6] 0.148 µM | Potency [10] 6.51 µM | Potency [7] 14.8 µM and 9.2 µM

CCN1CCN(CC(=O)Nc2ccc(-c3cccc4c(=O)cc(N5CCOCC5)oc34)c3sc4ccccc4c23)CC1
active: Potency [2] 8.33 µM | Potency [3] 6.62 µM | Potency [4] 16.6 µM | Potency [5] 1.32 µM | Potency [6] 16.6 µM | Potency [9] 14.8 µM | IC50 (viability decrease) [13] 4.18 µM | Potency [10] 1.88 µM | Potency [7] 2.96 µM
inactive: Potency [1]

Cc1cccc(C=NNc2cc(N3CCOCC3)nc(OCCc3ccccn3)n2)c1
active: Potency [2] 18.7 µM | Potency [3] 16.6 µM | Potency [4] 16.6 µM | Potency [5] 5.26 µM | Potency [6] 23.5 µM | Potency [8] 23.5 µM
inactive: Potency [1]

CN(C)CC(C)(C)CNc1nn2c(-c3ccccc3)nnc2cc1C1CCC1
inactive: Potency [1] | Potency [10] | Potency [7]
active: Potency [2] 0.418 µM | Potency [3] 1.05 µM | Potency [4] 0.469 µM | Potency [5] 0.469 µM

CC[C@H](CO)Nc1nc(NCc2ccccc2)c2ncn(C(C)C)c2n1
active: Potency [2] 16.6 µM | Potency [3] 20.9 µM | Potency [4] 29.6 µM | Potency [5] 20.9 µM | IC50 (viability decrease) [13] 18.7 µM | Potency [7] 18.7 µM
inactive: Potency [1] | Potency [14] | outcome [15] | Potency [8]

CC(C)(C)c1cnc(CSc2cnc(NC(=O)C3CCNCC3)s2)o1
inactive: Potency [1] | Potency [7]
active: Potency [2] 0.132 µM | Potency [3] 0.187 µM | Potency [4] 0.148 µM | Potency [5] 0.148 µM | Potency [6] 0.418 µM | Potency [8] 1.32 µM

N#CCNC(=O)c1ccc(-c2ccnc(Nc3ccc(N4CCOCC4)cc3)n2)cc1
active: Potency [2] 11.8 µM | Potency [3] 4.69 µM | Potency [4] 13.2 µM | Potency [5] 16.6 µM | Potency [10] 3.66 µM | Potency [7] 8.33 µM and 5.8 µM
inactive: Potency [1]

O=c1[nH]nc(Sc2ncc([N+](=O)[O-])s2)n1-c1ccc2c(c1)OCCO2
inactive: Potency [1]
active: Potency [2] 7.43 µM | Potency [3] 6.62 µM | Potency [4] 2.96 µM | Potency [5] 2.96 µM | Potency [6] 5.26 µM | IC50 (viability decrease) [13] 26.4 µM | Potency [7] 18.7 µM | Potency [8] 9.35 µM
